Experimental data from PubChem BioAssay (NCI).
“And” between values parts separate entries of the source, which are not always exact repeats. Identical values can stand only once. This is part of a sample that, as a whole, favours compounds with a hit. Of some 83,000 tested, about 20% had one in any assay.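 96-well plates, one dose, 48 hours. Percent growth reported; active if below 10.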 The source made the active and inactive calls.

How the values were obtained:
Assay in all cases: NCI-60 one-dose screen, 48 h (100 = growth as untreated, 0 = no growth, -100 = all killed)
Conditions in all cases: 10 µM unless noted
NCI-H23 lung = test system: NCI-H23 lung
NCI-H322M lung = test system: NCI-H322M lung
HOP-62 NSCLC = test system: HOP-62 NSCLC
NCI-H460 lung = test system: NCI-H460 lung
HOP-92 NSCLC = test system: HOP-92 NSCLC
A549/ATCC NSCLC = test system: A549/ATCC NSCLC
786-0 renal = test system: 786-0 renal
COLO 205 colon = test system: COLO 205 colon
DU-145 prostate = test system: DU-145 prostate
K-562 leukemia = test system: K-562 leukemia
MALME-3M melanoma = test system: MALME-3M melanoma
MDA-MB-231 breast = test system: MDA-MB-231 breast
RXF 393 renal = test system: RXF 393 renal
SF-268 CNS = test system: SF-268 CNS
SF-295 CNS = test system: SF-295 CNS
SF-539 CNS = test system: SF-539 CNS
UACC-257 melanoma = test system: UACC-257 melanoma
M14 melanoma = test system: M14 melanoma
NCI-H522 lung = test system: NCI-H522 lung

Row | SMILES | growth (NCI-H23 lung) | growth (NCI-H322M lung) | growth (HOP-62 NSCLC) | growth (NCI-H460 lung) | growth (HOP-92 NSCLC) | growth (A549/ATCC NSCLC) | growth (786-0 renal) | growth (COLO 205 colon) | growth (DU-145 prostate) | growth (K-562 leukemia) | growth (MALME-3M melanoma) | growth (MDA-MB-231 breast) | growth (RXF 393 renal) | growth (SF-268 CNS) | growth (SF-295 CNS) | growth (SF-539 CNS) | growth (UACC-257 melanoma) | growth (M14 melanoma) | growth (NCI-H522 lung)
1 | Nc1c(Cl)cc2c(c1Br)C(=O)c1ccccc1C2=O | 88.2% (inactive) | 96% (inactive) | 101% (inactive) | 110% (inactive) | 125% (inactive) | 98.1% (inactive) | 105% (inactive) | 104% (inactive) | 121% (inactive) | 83.5% (inactive) | 132% (inactive) | 83.3% (inactive) | 110% (inactive) | 108% (inactive) | 104% (inactive) | 84.6% (inactive) | 108% (inactive) | 108% (inactive) | –
2 | NCCSSC/C=C\CSSCCN | 102% (inactive) | 100% (inactive) | 98.4% (inactive) | 97.5% (inactive) | 84.6% (inactive) | 90.1% (inactive) | 99% (inactive) | 113% (inactive) | 104% (inactive) | 95.7% (inactive) | 103% (inactive) | 100% (inactive) | 102% (inactive) | 99.5% (inactive) | 104% (inactive) | 109% (inactive) | 91.3% (inactive) | – | 88.1% (inactive)
3 | N#CC1c2ccccc2C=CN1C(=O)c1ccccc1 (stereo unspecified) | 104% (inactive) and 112% (inactive) | 105% (inactive) and 103% (inactive) | – | 106% (inactive) and 98.9% (inactive) | – | – | 107% (inactive) and 102% (inactive) | 126% (inactive) and 157% (inactive) | 108% (inactive) and 94.1% (inactive) | 99.6% (inactive) and 112% (inactive) | 94.8% (inactive) and 108% (inactive) | 96% (inactive) and 94.1% (inactive) | 136% (inactive) and 118% (inactive) | 111% (inactive) and 84.8% (inactive) | 101% (inactive) and 93.3% (inactive) | 112% (inactive) and 86.6% (inactive) | 103% (inactive) and 113% (inactive) | 99.9% (inactive) and 98.7% (inactive) | 103% (inactive) and 91.7% (inactive)
4 | Nc1ccccc1SC(CC(=O)c1ccccc1)c1cccc([N+](=O)[O-])c1 (stereo unspecified) | 87.1% (inactive) and 90.4% (inactive) | – | 95.3% (inactive) and 95.4% (inactive) | 105% (inactive) and 100% (inactive) | – | 95.1% (inactive) and 78.7% (inactive) | 113% (inactive) and 91.8% (inactive) | 102% (inactive) and 109% (inactive) | 113% (inactive) and 85.5% (inactive) | 61% (inactive) and 7.1% (active) | 123% (inactive) and 86.7% (inactive) | 86.4% (inactive) and 99.6% (inactive) | 104% (inactive) and 94.7% (inactive) | 101% (inactive) and 83.9% (inactive) | 83.1% (inactive) and 92.3% (inactive) | 99.6% (inactive) and 105% (inactive) | 95% (inactive) and 87.7% (inactive) | 114% (inactive) and 89.9% (inactive) | 84.4% (inactive) and 73.3% (inactive)
5 | CC(=O)Nc1ccc(OC(C)=O)cc1 | 12% (inactive) and 103% (inactive) | 29.5% (inactive) and 112% (inactive) | 8.93% (active) and 111% (inactive) | 2.3% (active) and 98.6% (inactive) | 102% (inactive) | 6.06% (active) and 102% (inactive) | 11.4% (inactive) and 99.9% (inactive) | -81.3% (active) and 108% (inactive) | -16.4% (active) and 109% (inactive) | 8.26% (active) and 106% (inactive) | 44.4% (inactive) and 111% (inactive) | -20.3% (active) and 111% (inactive) | -5.2% (active) and 95.3% (inactive) | 23.1% (inactive) and 103% (inactive) | 9.59% (active) and 105% (inactive) | 2.32% (active) and 95.1% (inactive) | 55.4% (inactive) and 102% (inactive) | – | -31.9% (active) and 105% (inactive)
6 | c1ccc2c[n+](Cc3ccc4ccccc4n3)ccc2c1 | 69.1% (inactive) | 104% (inactive) | 80.1% (inactive) | 88.4% (inactive) | 56% (inactive) | 65.5% (inactive) | 95.3% (inactive) | 46.5% (inactive) | 99.8% (inactive) | 63.8% (inactive) | 75.7% (inactive) | 89.4% (inactive) | 91% (inactive) | 85.7% (inactive) | 91.4% (inactive) | 82.5% (inactive) | 56% (inactive) | 72.3% (inactive) | 84.9% (inactive)
7 | CCCCCc1cc[n+](CC(=O)c2ccccc2)cc1 | 96.6% (inactive) and 92.6% (inactive) | 92.4% (inactive) and 96% (inactive) | – | 76.7% (inactive) and 95.4% (inactive) | 67.7% (inactive) | 84.1% (inactive) and 101% (inactive) | 97% (inactive) and 96.3% (inactive) | 87.3% (inactive) and 101% (inactive) | 105% (inactive) and 110% (inactive) | 113% (inactive) and 104% (inactive) | 100% (inactive) and 108% (inactive) | 104% (inactive) and 106% (inactive) | 98.6% (inactive) and 110% (inactive) | 103% (inactive) and 107% (inactive) | 94.1% (inactive) | 96.3% (inactive) and 102% (inactive) | 99% (inactive) and 106% (inactive) | 100% (inactive) | 95% (inactive) and 99.3% (inactive)
8 | Cc1c(O)nc(N)[nH]c1=O | 93.8% (inactive) | 104% (inactive) | 99.7% (inactive) | 104% (inactive) | – | – | 114% (inactive) | 116% (inactive) | 119% (inactive) | 118% (inactive) | 109% (inactive) | 104% (inactive) | 118% (inactive) | 123% (inactive) | 97.4% (inactive) | 106% (inactive) | 105% (inactive) | 98.5% (inactive) | 99.5% (inactive)
9 | CCOC(=O)c1ccc(N2C(=O)C(Cl)(c3ccccc3)C2c2ccco2)cc1 (stereo unspecified) | 70.4% (inactive) | 83.8% (inactive) | 110% (inactive) | 84.2% (inactive) | 63.7% (inactive) | 86.2% (inactive) | 80.9% (inactive) | 96.7% (inactive) | 65.4% (inactive) | 31.1% (inactive) | 86.7% (inactive) | 80% (inactive) | 99.7% (inactive) | 77.8% (inactive) | 86.4% (inactive) | 96.2% (inactive) | 89.7% (inactive) | – | 34.2% (inactive)
10 | Nc1nc(N)c2cc(S(=O)(=O)c3ccccc3)ccc2n1 | 45% (inactive) and 40.9% (inactive) | 43.6% (inactive) and 41.5% (inactive) | 54.8% (inactive) and 46.3% (inactive) | 18.3% (inactive) and 14.7% (inactive) | 64.9% (inactive) and 92.5% (inactive) | 13.4% (inactive) and 25.7% (inactive) | 29.5% (inactive) and 26.8% (inactive) | 53.7% (inactive) and 58.3% (inactive) | 30.3% (inactive) and 40.9% (inactive) | 16.7% (inactive) and 26.1% (inactive) | 58.1% (inactive) and 29% (inactive) | 48.9% (inactive) and 51.8% (inactive) | 62% (inactive) and 85.6% (inactive) | 40.1% (inactive) and 38% (inactive) | 18.9% (inactive) | 30.5% (inactive) and 21.8% (inactive) | 39% (inactive) and 59.2% (inactive) | 35.2% (inactive) and 31.9% (inactive) | –
11 | Cc1cc2ccccc2c2cc3ccccc3cc12 | 94.9% (inactive) | 85.9% (inactive) | 85.6% (inactive) | 89.2% (inactive) | 99% (inactive) | 92.7% (inactive) | 110% (inactive) | 79.4% (inactive) | 107% (inactive) | 95.4% (inactive) | 86.9% (inactive) | 79.9% (inactive) | 97.7% (inactive) | 100% (inactive) | 96.9% (inactive) | 92.6% (inactive) | 99.6% (inactive) | 85.1% (inactive) | 81% (inactive)
